Results as given in PubChem BioAssay (EPA / NIEHS).
The source made the active and inactive calls. Rule for the calls: active = hit-call score of the fitted dose curve at least 0.9, where 1 is the maximum; inactive = score below 0.9.

Key:
[1] = APR_HepG2_CellCycleArrest_24hr: Apredica 24-hour HepG2 Assay for Cell Cycle Arrest (AID 2282905); conditions: imaging, actives raise or lower the signal;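 note: cell cycle arrest scored as ratio of 2N to 4N nuclear DNA content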
Summary of the method: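 HepG2 cells were exposed to compounds at 0.39–200 uM (ten concentrations, duplicate) in 0.5% v/v DMSO for 24 hr. After formaldehyde fixation and Triton permeabilization, Hoechst 33342-stained nuclei were imaged at 20x; DNA content was quantified, with bidirectional fitting against DMSO.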

[2] = APR_HepG2_NuclearSize_24hr: Apredica 24-hour HepG2 Assay for Nuclear Size (AID 2282907); conditions: high-content imaging, actives raise or lower the signal
Summary of the method: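 HepG2 human liver cells were exposed for 24 hr to compounds at 0.39–200 uM (ten concentrations, duplicate) in 0.5% v/v DMSO. They were then formaldehyde-fixed, Triton-permeabilized and Hoechst 33342-stained, and nuclear diameter was imaged at 20x. Bidirectional fits were made against DMSO.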

[3] = APR_HepG2_CellLoss_24hr: Apredica 24-hour HepG2 Assay for Cell Loss (AID 2282908); conditions: high-content imaging;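 for AC50: fit in both directions so a hit may be cell loss or gain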
Summary of the method: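 Compounds were tested at 0.39–200 uM in duplicate with 0.5% v/v DMSO final. Cells were then fixed in 3.7% formaldehyde, Hoechst 33342 nuclei were imaged at 20x by HCS, and cell number was fitted bidirectionally against DMSO.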

[4] = APR_HepG2_MicrotubuleCSK_24hr: Apredica 24-hour HepG2 Assay for Microtubule CSK Stabilty (AID 2282909); conditions: HepG2 microtubule cytoskeleton imaging, actives raise or lower the signal
Summary of the method: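 HepG2 cells exposed 24 h to compounds at 0.39–200 uM (duplicate, 0.5% v/v DMSO final), then fixed, permeabilized and immunostained for alpha-tubulin with Hoechst 33342. Cytoskeleton imaged at 20x; bidirectional fit versus DMSO baseline.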

[5] = APR_HepG2_MitoticArrest_24hr: Apredica 24-hour HepG2 Assay for Mitotic Arrest (AID 2282910); conditions: high-content imaging, actives raise or lower the signal
Summary of the method: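 HepG2 human liver cells were exposed to compounds at 0.39–200 uM (10 concentrations, duplicate) in 0.5% v/v DMSO for 24 hr, then fixed and immunostained for phospho-histone H3 with Hoechst 33342. Mitotic arrest came from HCS fluorescent imaging, fitted bidirectionally against DMSO.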

[6] = APR_HepG2_MitoMembPot_24hr: Apredica 24-hour HepG2 Assay for Mitochondrial Membrane Potential (AID 2282911); conditions: imaging, actives raise or lower the signal
Summary of the method: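 Mitochondrial dye uptake (MitoTracker Red CMXRos, 250 nM, 30 min pre-fixation) in HepG2 after 24 hr compound exposure, 0.39–200 uM; ArrayScan images at 20x, activity fitted in both directions relative to DMSO.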

[7] = APR_HepG2_MitoMass_24hr: Apredica 24-hour HepG2 Assay for Mitochondrial Mass (AID 2282912); conditions: high-content imaging, actives raise or lower the signal
Summary of the method: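 Human HepG2 liver cells were exposed for 24 hr to compounds at 0.39–200 uM (duplicates, 0.5% v/v DMSO final). They were stained live with 250 nM MitoTracker Red CMXRos for 30 min, fixed in 3.7% formaldehyde, and imaged by HCS fluorescence; signals were fitted bidirectionally against DMSO.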

[8] = APR_HepG2_p53Act_24hr: Apredica 24-hour HepG2 Assay for p53 Activation (AID 2282913); conditions: high-content imaging, actives raise or lower the signal;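 note: p53 protein immunofluorescence averaged per cell in HepG2 with Hoechst nuclei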
Summary of the method: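 Following 24 hr dosing of HepG2 at 0.39–200 uM, the cells undergo formaldehyde fixation, Triton permeabilization and multiplexed antibody labeling that includes p53 (Cy5). Signal from the imaging is referenced to DMSO solvent controls.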

[9] = APR_HepG2_CellCycleArrest_72hr: Apredica 72-hour HepG2 Assay for Cell Cycle Arrest (AID 2282914); conditions: high-content imaging, actives raise or lower the signal
Summary of the method: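 Using multiplexed high-content imaging, HepG2 nuclei stained with Hoechst 33342 (2 ug/mL) were analysed for DNA content after fixation and permeabilization. Treatment lasted 72 hr across 0.39–200 uM in duplicate with final DMSO 0.5% v/v; DMSO served as negative control.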

[10] = APR_HepG2_CellLoss_72hr: Apredica 72-hour HepG2 Assay for Cell Loss (AID 2282915); conditions: high-content imaging
Summary of the method: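 HepG2 cells were exposed for 72 hr to compounds at 0.39–200 uM (ten concentrations, duplicate) in 0.5% v/v final DMSO. Nuclei were stained with Hoechst 33342 after 3.7% formaldehyde fixation, imaged at 20x, and counted; fits bidirectional versus DMSO.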

Measured: AC50

O=c1n(CC2CO2)c(=O)n(CC2CO2)c(=O)n1CC1CO1 (configuration not stated)
active: [1] 0.225 µM | [3] 1.8 µM | [4] 24.4 µM | [5] 27.8 µM | [7] 50 µM | [8] 11.3 µM | [9] 0.224 µM | [10] 10.7 µM
inactive: [2] | [6]

Cc1ccc(O)cc1
inactive: all assays above

CC[C@H](C)C(=O)O[C@H]1C[C@@H](C)C=C2C=C[C@H](C)[C@H](CC[C@@H]3C[C@@H](O)CC(=O)O3)[C@H]21
active: [3] 82 µM | [5] 28.9 µM | [6] 48.8 µM | [7] 5.52 µM | [10] 31.1 µM
inactive: all other assays above

On1ccccc1=S
active: [8] 19.6 µM | [9] 8.36 µM
not listed: [10]
inactive: all other assays above

Cc1c(-c2cccnc2)c2ccccc2n1CCCCC(=O)O
not listed: [10]
inactive: all other assays above

Cn1c(=O)cc(Oc2ccc(F)cc2F)c2cnc(NCC(C)(C)O)nc21
active: [9] 112 µM
inactive: all other assays above

CC(C)CCCCCCCOC(=O)CCCCC(=O)OCCCCCCCC(C)C
inactive: all assays above

COC(=O)c1ccccc1O
not listed: [10]
inactive: all other assays above

O=C(O)CCN(C1(C(=O)NO)CCCC1)S(=O)(=O)c1ccc(Oc2ccc(F)cc2)cc1
inactive: all assays above

CN(C)c1ccc(Cc2ccc(N(C)C)cc2)cc1
active: [6] 55.9 µM | [9] 50.8 µM | [10] 45.2 µM
inactive: all other assays above

CC/C(=C\C(=N/O)C(N)=O)C(C)[N+](=O)[O-] (configuration not stated)
inactive: all assays above

CC(O)CN(CCN(CC(C)O)CC(C)O)CC(C)O (configuration not stated)
inactive: all assays above

CCCCCCCCCCCCc1ccccc1
inactive: all assays above

COc1ccc(-n2nc(C(F)F)cc2-c2ccc(S(C)=O)cc2)cc1 (configuration not stated)
active: [1] 49.5 µM | [6] 5.03 µM | [10] 72.8 µM
inactive: all other assays above

Cn1cnc([N+](=O)[O-])c1Sc1ncnc2nc[nH]c12
active: [10] 44.8 µM
inactive: all other assays above

CCOCCO
inactive: all assays above

CC[C@H]1OC(=O)[C@H](C)[C@@H](O[C@H]2C[C@@](C)(OC)[C@@H](O)[C@H](C)O2)[C@H](C)[C@@H](O[C@@H]2O[C@H](C)C[C@H](N(C)C)[C@H]2O)[C@](C)(O)C[C@@H](C)C(=O)[C@H](C)[C@@H](O)[C@]1(C)O
inactive: all assays above

CCn1nc(Cc2ccccc2)cc1C1CCN(C[C@H]2C[C@H](N(C)[C@@H](C(=O)O)C(C)C)C[C@@H]2c2cccc(F)c2)CC1
active: [1] 46.3 µM | [10] 90.9 µM
inactive: all other assays above

CCc1cc(SCc2sc(-c3ccc(C(F)(F)F)cc3)nc2CN2CCN(c3ccc(OC)cc3)CC2)ccc1OCC(=O)O
active: [3] 49.7 µM | [4] 48.5 µM | [5] 55.9 µM | [8] 84 µM | [10] 39.5 µM
inactive: all other assays above

Cc1ccc(C)c(O)c1
inactive: all assays above

CCOC(=O)COc1ccc2c(c1)CC(NCC(O)c1cccc(Cl)c1)CC2 (configuration not stated)
active: [3] 84.4 µM | [5] 28.7 µM | [7] 41.5 µM | [8] 30.6 µM | [10] 71.4 µM
inactive: [1] | [2] | [4] | [6] | [9]

Cc1ccc(S(=O)(=O)O)cc1C
active: [10] 0.0391 µM
inactive: all other assays above

Cc1[nH]cnc1C[C@H]1CCc2c(C)c3ccccc3n2C1=O
active: [1] 146 µM | [3] 55.7 µM | [8] 97 µM | [9] 69.7 µM | [10] 24.5 µM
inactive: [2] | [4] | [5] | [6] | [7]

CCCCCCCCCCCCCCCO
active: [1] 107 µM | [9] 110 µM | [10] 93.8 µM
inactive: all other assays above

CC(C)(O)c1coc(S(=O)(=O)NC(=O)Nc2c3c(cc4c2CCC4)CCC3)c1
inactive: all assays above

C1=CCCC=CCCC=CCC1
inactive: all assays above

O=c1[nH]c2ccc(S(=O)CCN3CCC(Cc4ccc(F)cc4)CC3)cc2o1 (configuration not stated)
active: [9] 99.9 µM | [10] 76.1 µM
inactive: all other assays above

O=C1CCCCCN1
inactive: all assays above

CCOC(=O)c1ccc(C2CCC(NC[C@H](O)COc3ccc(O)c(NS(C)(=O)=O)c3)CC2)cc1 (some centres not stated)
active: [3] 32.3 µM | [4] 90.2 µM | [5] 27.5 µM | [6] 86.9 µM | [7] 28.1 µM | [8] 26.2 µM | [10] 25 µM
inactive: [1] | [2] | [9]

Nc1ccc(Nc2ccccc2)cc1
active: [6] 54 µM | [9] 13.8 µM | [10] 40.1 µM
inactive: all other assays above

COc1cccc(-c2ccc(/C=C\CN3CCCCCC3)cc2Cl)c1
inactive: [4] | [6]
active: [1] 87.1 µM | [2] 59.5 µM | [3] 74.8 µM | [5] 28.5 µM | [7] 23.8 µM | [8] 30.8 µM | [9] 84.2 µM | [10] 28.6 µM

C1N2CN3CN1CN(C2)C3
inactive: all assays above

CC(C)=CCC/C(C)=C/CO
active: [10] 81.1 µM
inactive: all other assays above

CCN(C(=O)c1cc(C)cc(OC[C@H](C)Nc2ccncc2)c1)C(C)C
inactive: all assays above

CC(C)=CCC/C(C)=C\CO
inactive: all assays above

Oc1ccc2c(c1)-c1ccccc1C2
inactive: [1] | [2] | [4] | [6]
active: [3] 100 µM | [5] 116 µM | [7] 111 µM | [8] 100 µM | [9] 124 µM | [10] 86.1 µM

COCCOCCOCCOC
inactive: all assays above

COCCOc1cc2cc(C(=O)NC3CCN(C(C)C)CC3)n(CC(=O)Nc3ccc(Cl)cn3)c2cn1
active: [3] 74 µM | [5] 89.4 µM | [7] 93.1 µM | [10] 93.1 µM
inactive: all other assays above

COc1ccc(/C=C/S(=O)(=O)NC(=O)c2ccc(C)cc2Cl)cc1
active: [1] 102 µM | [6] 14.7 µM | [10] 57.3 µM
inactive: all other assays above

O=C1OC(=O)C2C3C=CC(C3)C12 (configuration not stated)
inactive: all assays above

O=C(OC[C@H]1O[C@@H](OC(=O)c2cc(O)c(O)c(OC(=O)c3cc(O)c(O)c(O)c3)c2)[C@H](OC(=O)c2cc(O)c(O)c(OC(=O)c3cc(O)c(O)c(O)c3)c2)[C@@H](OC(=O)c2cc(O)c(O)c(OC(=O)c3cc(O)c(O)c(O)c3)c2)[C@@H]1OC(=O)c1cc(O)c(O)c(OC(=O)c2cc(O)c(O)c(O)c2)c1)c1cc(O)c(O)c(OC(=O)c2cc(O)c(O)c(O)c2)c1
active: [6] 26.4 µM | [7] 23.9 µM | [8] 20.8 µM | [10] 21.4 µM
inactive: all other assays above

COC(=O)c1c(Cl)c(Cl)c(C(=O)OC)c(Cl)c1Cl
inactive: all assays above
